Binding signal data for 13 molecules are collected here from paper PMC12864922, “TDP-43 directly inhibits mRNA accumulation in neurites through modulation of mRNA stability”.

B1: ENSMUSG00000034801.154|Sos2|134:138;197:201;231:235 (ssRNA)
RNA: GGGAGUUCUACAGUCCGACGAUCGCUUCGAUAUCCGCAUGCUAUUGUUUGGUUUUUACAUCUAGGAGACUUAGGAAUAAUACCCACUGUUCUUAAACUCUUUGAGACCAUGUCUUAAAUGUCAGUAUUUGCUGCUGAAGACAAAAACGGAAAAUAGAAUGAAAUAAUAGAAUGCACACACAUUAUUAUUUUGUUAAAAUUAUAAACAGUUCUACAUAACCUGAUUAUAGAAGAAGGGCAACACAUCAUUAAGAUGUGCCUUUUGUUUUGCAGUCAUACGUGUUUAGCUAAUCAUUGUUUAGCUCUCUUGCGGUCGCACUAGUGUGGAAUUCUCGGGUGUCAAGG
B2: ENSMUSG00000028439.239|Fam219a|33:39;67:71;117:126;145:149 (ssRNA)
RNA: GGGAGUUCUACAGUCCGACGAUCGCUUCGAUAUCCGCAUGCUAUCACAGGAGUUUCUGCAAAAGACUAUGACAUCACACACACUGUGGUCUCACGAGGUACCUGGAGGUCAUACUGCACGGACAUGGGAAGUACGUGAAGAUUUAUUUCGGGAAAAGUGCACACACACAAGCUGUACUGGGUGUCAUCAUACCUGUUGCUUCUGCUGCUGGUCUGGUCUGAGGGAGGAAAGCUGAGGCUGUAGCUCAGUGAGAUGGUGGCUCUCCCAUGGCUGAAGACAAGUGCAAGCAGAGAGAGCCUCAGGCUCUUGCGGUCGCACUAGUGUGGAAUUCUCGGGUGUCAAGG
B3: ENSMUSG00000031028.61|Tub|157:169;187:191 (ssRNA)
RNA: GGGAGUUCUACAGUCCGACGAUCGCUUCGAUAUCCGCAUGCUAUCAGUCCCCUGCUGCAGUGGUGUUAUCACACCGGAAAGCCUCUUCACCUGGAGGUACAGAGGGAGAGGAAGCACAAGCCUGGCUGCUGUGGCUCAGCCAUCCACUCAGCCUACGAGUCAGAGACAGUGGGUGUCCCGGGAAGCAGGGGUACAGUGACACACACACAUACUACAGGGCACUCAAGCUCAUACUAGAAAAAGCUCUGGUGGUCAGCAGAAAGCACUCCCACUUCAAAAGGGCCCAUUAGGCCCAAAGGGGGUCUCUUGCGGUCGCACUAGUGUGGAAUUCUCGGGUGUCAAGG
B4: ENSMUSG00000032194.9|Kank2 (ssRNA)
RNA: GGGAGUUCUACAGUCCGACGAUCGCUUCGAUAUCCGCAUGCUAGAGUGAAUACAGGGAGGAGCCAGUGAGUCCCCCAGGACCCACCAGCCACAAGCCACGCAUCAAACCGUCCCUCCUCCAUCCCUCUGUCCCAUUCUGCCUCGGCAUUCCUCAGCCCCUGAACUUCCCUGAGGGAGCCCUGACAUCUACCAGGCUCAAGCUCCUGGAAGCCUUUCCCAGCACCCUGGGUUCAAAGCCAGAAAGCCAAGCUACAUUCUCCUCCCAGUUGGCACCAGUUGACAACGCCUUGGGUGUGGGUUUCUCUCUUGCGGUCGCACUAGUGUGGAAUUCUCGGGUGUCAAGG
B5: ENSMUSG00000061578.1396|Ksr2 (ssRNA)
RNA: GGGAGUUCUACAGUCCGACGAUCGCUUCGAUAUCCGCAUGCUAAAGUAUAUAUACCUAUAAAUGCUAUAUAUAUUAUAUAUGUGUAUAUACAUAAAGACUACUUCUUGUACAGCCCUCCACGGACCUCAGGCCCACUGUUUUCUCCAUGUCUGUCUGUACUGACUGUUGCAGAAUGAGCUGAUGUAUGAUCUUGAUUCUCCAUUUUCCUUCUGGACCACAUGUCUCUUCCUUUUCCUUUUUAGAUCUGUCUUGCUCUCUGUCUCUCUCACUCAUUGCCAACAUGUUGCUGGGAAAGAAUAUUUCUCUUGCGGUCGCACUAGUGUGGAAUUCUCGGGUGUCAAGG
B6: ENSMUSG00000043670.80|Diras1|67:72 (ssRNA)
RNA: GGGAGUUCUACAGUCCGACGAUCGCUUCGAUAUCCGCAUGCUACUGGCUAAGGAACUGCUCAUCCCAGUCAGGCCCAGAGAGGUUACCUUGCCUCUCCAUCUCUGUCCCACACACCCCAGCCAUGCCCACUGUCCCUGUCCCUCACAUUCUAUCACUGUGACCUCUGGGGAGUGCCCAUUGACCUCAUCUUCCUUCACUAAUAUCUUAUUUCUUUCACCUGAUCCUGUCCUUUCCCCGUGACCUCUGACCUGUGGCCUUCCCUGGGUCCAGAACACCCCUGUCCUCUCCUGUCUGCACACCAGCUCUUGCGGUCGCACUAGUGUGGAAUUCUCGGGUGUCAAGG
B7: ENSMUSG00000090935.729|Synj2bp (ssRNA)
RNA: GGGAGUUCUACAGUCCGACGAUCGCUUCGAUAUCCGCAUGCUAAUCAACCUCCAGUAACAUAUGUGGUUAGUAAGUGCUUCAGCUUGUGUAGCCAUUAAUAACCAAGUCAUAGGAUUGUGAAUCUAAAAUACUCCUGGGUAAAAUUUGUAUUAGAAUGGAAAAAAAAAUGAGGGUCAGAAAGGUGAGCUAACUUCAAGUUAGAUACUCCCCUCUAUUUUGGUCUCAAAUUUGUUUUAGUGUGUCCACAACAUGAAAACAUACAAAAACUAUAUUUUAAAAAUCAGUUUACUUUCAUCUUUUCUCUCUUGCGGUCGCACUAGUGUGGAAUUCUCGGGUGUCAAGG
B8: ENSMUSG00000022095.164|Fam160b2|44:48 (ssRNA)
RNA: GGGAGUUCUACAGUCCGACGAUCGCUUCGAUAUCCGCAUGCUAGGCUAGGCCGAGACACAAGCAGAUAGCUCUGGCAUUGUUCUUCCAUACUCCUCCAUGGCUGGGGCUGCUACCUCACCCGGCCUGAAUCUGUCUCAACCUGCAAGAGCACUCGGGCGGCGCCAGGCAUUACCUCACAACAGGCCUGCAGUUGUUGGCUUCCCUCCUGGGCAAGGAGGAGCAGGCCAGAGCCCCUUUUGCUUCCUUUUCCUGCCCAUGCCACCUCUCGAAGCCGGGCACAGGUUGCCAGGAGGUGACAUGAACUCUUGCGGUCGCACUAGUGUGGAAUUCUCGGGUGUCAAGG
B9: ENSMUSG00000004113.278|Cacna1b|87:91;151:155;229:260 (ssRNA)
RNA: GGGAGUUCUACAGUCCGACGAUCGCUUCGAUAUCCGCAUGCUAAAGUCAGGCCCCUGGCUUAGCACUAGAAAAAAUAAAACCUCAUGGCUGCUUUGCAAAGGGAAAACCCAUGCUCAGGAAGGUGUUCACACACCACAGAUAGCUGGGAGGCCACGAGAGAAAGGUUGCACACAGACAGGCAGGCACUCCUUGCACACGUCUCUCUGUUUUGAAACUUCUGAUGACUUCUUGGUGGCUUGUUGUCUUCUACCCCAUGUUUCUCACAGGAUCACACACACACACACACACACACACACACACACCUCUUGCGGUCGCACUAGUGUGGAAUUCUCGGGUGUCAAGG
B10: ENSMUSG00000022095.188|Fam160b2 (ssRNA)
RNA: GGGAGUUCUACAGUCCGACGAUCGCUUCGAUAUCCGCAUGCUAGCAGUUGUUGGCUUCCCUCCUGGGCAAGGAGGAGCAGGCCAGAGCCCCUUUUGCUUCCUUUUCCUGCCCAUGCCACCUCUCGAAGCCGGGCACAGGUUGCCAGGAGGUGACAUGAAAGAGGAGGAAACUCCAUGACCUCUACAUCCCCCGCAGUCCUCCCAGCGGGGGAGGACUUCUCUGCUGCUCCGAAGAACAUCAUGCACUCCUGUGUGUGUGUGUGAGUGUGUGUGUGUGUGUGUGUGUGUGUGUGUGUGUAUGUGCUCUUGCGGUCGCACUAGUGUGGAAUUCUCGGGUGUCAAGG
B11: ENSMUSG00000022095.189|Fam160b2 (ssRNA)
RNA: GGGAGUUCUACAGUCCGACGAUCGCUUCGAUAUCCGCAUGCUAGUUGGCUUCCCUCCUGGGCAAGGAGGAGCAGGCCAGAGCCCCUUUUGCUUCCUUUUCCUGCCCAUGCCACCUCUCGAAGCCGGGCACAGGUUGCCAGGAGGUGACAUGAAAGAGGAGGAAACUCCAUGACCUCUACAUCCCCCGCAGUCCUCCCAGCGGGGGAGGACUUCUCUGCUGCUCCGAAGAACAUCAUGCACUCCUGUGUGUGUGUGUGAGUGUGUGUGUGUGUGUGUGUGUGUGUGUGUGUGUAUGUGUGUGUACUCUUGCGGUCGCACUAGUGUGGAAUUCUCGGGUGUCAAGG
B12: ENSMUSG00000022095.187|Fam160b2 (ssRNA)
RNA: GGGAGUUCUACAGUCCGACGAUCGCUUCGAUAUCCGCAUGCUAAGGCCUGCAGUUGUUGGCUUCCCUCCUGGGCAAGGAGGAGCAGGCCAGAGCCCCUUUUGCUUCCUUUUCCUGCCCAUGCCACCUCUCGAAGCCGGGCACAGGUUGCCAGGAGGUGACAUGAAAGAGGAGGAAACUCCAUGACCUCUACAUCCCCCGCAGUCCUCCCAGCGGGGGAGGACUUCUCUGCUGCUCCGAAGAACAUCAUGCACUCCUGUGUGUGUGUGUGAGUGUGUGUGUGUGUGUGUGUGUGUGUGUGUGUGCUCUUGCGGUCGCACUAGUGUGGAAUUCUCGGGUGUCAAGG
B13: ENSMUSG00000061578.732|Ksr2 (ssRNA)
RNA: GGGAGUUCUACAGUCCGACGAUCGCUUCGAUAUCCGCAUGCUAGGGGUCAUUGUUCAAUCCUGUAUCAAGACCUUGGAGUUGUCUAAGGCUGUGGGUUUUAAAUACCUGCUGCAGGCCUCCCAUCUCUGGCUCUUUGUUUCCACUCUGGCCCAAGUUUGAGUCUCCAUAUGGGCCCUUCCUGUCCUCAUGCCCUGCCUGUCUUCAUUCCACCCAUCCACCCUCCUAAGGAUUGGUCUUGUUCCGAGAGUGAUCCUGGUAACGCCAAGCCUCCCUCUGCCCCUGUGUUGGCUUCUGUGACGGACCUCUUGCGGUCGCACUAGUGUGGAAUUCUCGGGUGUCAAGG

Whole data set: some 9,900 sequences, median “r (bound/input frequency ratio)” near 0.7, cut for the highest 2% near 6.5. Only a selection was taken, and the highest values are over-represented in it overall.

Sequence of TDP-43 (Q13148 whole entry): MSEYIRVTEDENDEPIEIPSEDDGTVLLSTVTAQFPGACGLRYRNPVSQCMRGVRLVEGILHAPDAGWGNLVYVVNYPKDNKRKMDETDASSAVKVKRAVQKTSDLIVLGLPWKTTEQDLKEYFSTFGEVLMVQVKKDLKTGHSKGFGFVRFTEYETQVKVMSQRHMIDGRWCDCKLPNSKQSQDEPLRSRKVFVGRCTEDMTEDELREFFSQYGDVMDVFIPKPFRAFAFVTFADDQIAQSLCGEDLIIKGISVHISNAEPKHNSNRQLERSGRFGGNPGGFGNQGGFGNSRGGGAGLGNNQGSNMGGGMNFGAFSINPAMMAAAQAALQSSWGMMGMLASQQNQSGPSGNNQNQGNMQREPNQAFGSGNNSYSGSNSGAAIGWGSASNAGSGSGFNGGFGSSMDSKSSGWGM

The experiment addresses TDP-43 (Homo sapiens, UniProt Q13148 1-414). Put plainly: RNA Bind-n-Seq with designed 260-mer pool; 25 mM Tris-HCl, 150 mM KCl, 3 mM MgCl2, BSA (printed 500 mg/mL), 20 units/mL SUPERase IN; pH not stated; 500 nM RNA pool, 1 h, 4 C; TDP-43 5, 50, 500 nM; high values mean tight binding. The note with it: protein: recombinant; tags: SBP (GST cleaved off with PreScission; pGEX-GST-SBP). The procedure, abridged:
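Duplicate measurements used two independent batches of recombinant SBP-tagged TDP-43, which was captured on streptavidin beads at 5, 50 or 500 nM. The beads were incubated with 500 nM of an in vitro-transcribed 260-nt 3′ UTR oligo pool for 1 h at 4 °C in 25 mM Tris-HCl, 150 mM KCl, 3 mM MgCl2, BSA and SUPERase IN. After washing, biotin elution, reverse transcription, PCR amplification and sequencing, binding was expressed as R: each oligo's normalized read abundance in the bound sample over its abundance in input.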
As to B1, the binding signal is 0.018 R (bound/input frequency ratio).

Take B2: the binding signal was 1.35 R (bound/input frequency ratio).

As to B3, the binding signal is 0.59 R (bound/input frequency ratio).

Regarding B4, the binding signal is 1.04 R (bound/input frequency ratio).

As to B5, the binding signal is 0.176 R (bound/input frequency ratio).

Take B6: the binding signal was 2.36 R (bound/input frequency ratio).

For the molecule B7, the binding signal is 0.0597 R (bound/input frequency ratio).

For the molecule B8, the binding signal was 0.529 R (bound/input frequency ratio).

Regarding B9, the binding signal was 1.82 R (bound/input frequency ratio).

As for B10, the binding signal is 7.09 R (bound/input frequency ratio).

As for B11, the binding signal was 5.45 R (bound/input frequency ratio).

In the case of B12, the binding signal is 6.28 R (bound/input frequency ratio).

For the molecule B13, the binding signal is 1.54 R (bound/input frequency ratio).
